Among the data in PubChem BioAssay (Tox21) are Potency and max response values, retold here.

Test [1] in a line: qHTS RealTime-Glo MT Cell Viability Assay in HepG2 cells - 40 hour (AID 1224870). Also: nearly all actives have a fitted effect of over 50% in size. A digest of the protocol: (§1)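 HepG2 cells mixed with RealTime-Glo MT reagents (NanoLuc plus cell-permeant prosubstrate) were seeded at 600 cells/well, incubated 5 h at 37 C/5% CO2, then pinned with compounds in DMSO; nonlytic luminescence tracked viability during 40 h treatment.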
A general note: qHTS replaces the single test concentration by a dilution series.

The nature of test [2]: A CellTox Green Cytotoxicity Assay to monitor cytotoxicity in HEK293 cells - 40 hour (AID 1224871). Also: nearly all actives have a fitted effect of over 45% in size. An outline of the steps: (§2)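 Seeding of HEK293 cells together with cytotoxicity dye preceded a 5 h incubation at 37 C/5% CO2. Test compounds in DMSO were then added and fluorescence monitored across 40 h.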
Test [3] can be described thus: qHTS RealTime-Glo MT Cell Viability Assay in HEK293 cells - 16 hour (AID 1224872). Also: top concentration of the series differs between compounds; nearly all actives have a fitted effect of over 50% in size. An outline of the steps:
(§3)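 Tox21 10K qHTS, HEK293, 600 cells/well, RealTime-Glo reagent co-dispensed with cells; 5 h preincubation, compound by pintool, 37 C, luminescence at 0–40 h.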

Test [4] is described as follows: qHTS RealTime-Glo MT Cell Viability Assay in HepG2 cells - 8 hour (AID 1224873). Also: nearly all actives have a fitted effect of over 55% in size. A digest of the protocol:
as §1

A short description of test [5]: qHTS RealTime-Glo MT Cell Viability Assay in HEK293 cells - 40 hour (AID 1224874). Also: nearly all actives have a fitted effect of over 50% in size. As to conditions: RealTime-Glo luminescence; max response: hits give low values. An outline of the steps: (§4)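 Tox21 screen in HEK293 using RealTime-Glo MT chemistry, with cells and reagent co-dispensed. Luminescence proportional to viable cell number was captured at intervals during 40 h compound exposure at 37 C.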

A short description of test [6]: A CellTox Green Cytotoxicity Assay to monitor cytotoxicity in HEK293 cells - 24 hour (AID 1224875). Also: series mostly up to about 77 µM; nearly all actives have a fitted effect of over 45% in size. An outline of the steps: as §2
Test [7] can be described thus: A CellTox Green Cytotoxicity Assay to monitor cytotoxicity in HepG2 cells - 16 hour (AID 1224876). Also: nearly all actives have a fitted effect of over 45% in size. A digest of the protocol: (§5)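 Nonlytic assay: viable cells exclude the dye, so fluorescence scales with cell death. HepG2 at 600 cells/well, compounds added after 5 h, signal read across 40 h.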
Test [8] can be described thus: qHTS RealTime-Glo MT Cell Viability Assay in HepG2 cells - 32 hour (AID 1224877). Also: nearly all actives have a fitted effect of over 55% in size. An outline of the steps:
(§6)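 Cells + NanoLuc/prosubstrate dispensed (600 cells/well) → 5 h at 37 C/5% CO2 → compounds in DMSO transferred → 40 h incubation at 37 C, luminescence read at 0, 8, 16, 24, 32, 40 h.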

The nature of test [9]: A CellTox Green Cytotoxicity Assay to monitor cytotoxicity in HepG2 cells - 24 hour (AID 1224878). Also: nearly all actives have a fitted effect of over 45% in size. A digest of the protocol:
as §5

Test [10] can be described thus: A CellTox Green Cytotoxicity Assay to monitor cytotoxicity in HepG2 cells - 40 hour (AID 1224879). Also: nearly all actives have a fitted effect of over 40% in size. Also: potency is read from the fitted curve at half-maximal effect. An outline of the steps:
as §5

A short description of test [11]: qHTS RealTime-Glo MT Cell Viability Assay in HEK293 cells - 0 hour (AID 1224880). An outline of the steps: as §4
A short description of test [12]: A CellTox Green Cytotoxicity Assay to monitor cytotoxicity in HEK293 cells - 32 hour (AID 1224881). Also: nearly all actives have a fitted effect of over 40% in size. An outline of the steps:
as §2

Test [13] in a line: A CellTox Green Cytotoxicity Assay to monitor cytotoxicity in HepG2 cells - 0 hour (AID 1224882). Also: nearly all actives have a fitted effect of over 35% in size. An outline of the steps:
as §5

The nature of test [14]: A CellTox Green Cytotoxicity Assay to monitor cytotoxicity in HepG2 cells - 32 hour (AID 1224883). Also: nearly all actives have a fitted effect of over 50% in size. Also: potency is read from the fitted curve at half-maximal effect. An outline of the steps: as §5
Test [15] in a line: qHTS RealTime-Glo MT Cell Viability Assay in HepG2 cells - 16 hour (AID 1224885). Also: nearly all actives have a fitted effect of over 50% in size. A digest of the protocol:
as §6

The nature of test [16]: qHTS RealTime-Glo MT Cell Viability Assay in HEK293 cells - 24 hour (AID 1224886). An outline of the steps:
as §3

Test [17] is described as follows: qHTS RealTime-Glo MT Cell Viability Assay in HEK293 cells - 8 hour (AID 1224887). A digest of the protocol:
as §4

Test [18] can be described thus: A CellTox Green Cytotoxicity Assay to monitor cytotoxicity in HEK293 cells - 16 hour (AID 1224888). Also: nearly all actives have a fitted effect of over 35% in size. A digest of the protocol: as §2
Test [19] in a line: qHTS RealTime-Glo MT Cell Viability Assay in HepG2 cells - 0 hour (AID 1224889). Also: nearly all actives have a fitted effect of over 50% in size. Also: potency is read from the fitted curve at half-maximal effect. A digest of the protocol: as §6
Test [20] in a line: A CellTox Green Cytotoxicity Assay to monitor cytotoxicity in HEK293 cells - 8 hour (AID 1224884). Also: nearly all actives have a fitted effect of over 35% in size. A digest of the protocol: as §2

A number with no mark means an inactive call. Inconclusive results are not listed. The source made the active and inactive calls. Calls follow the shape of the dose curve; as a rule, active = well fitted curve in the direction sought with a large enough effect in the repeat runs; inconclusive = weak or mixed curves; inactive = no such curve, though single readings can be large; an effect the other way counts as inactive or inconclusive.
% is scaled to controls: 0 for no effect and ±100 for the full control effect.

As to `Cc1ccc(N)cc1C`, the Potency entry in test [1], in test [2], in [3], in [4], in test [6] and in test [7] was “inactive” each time. For the same compound, the Potency entry in [8], in [9], in test [10], in [11], in [12] and in [13] was “inactive” in each case. The Potency result in test [14], in test [15], in test [16], in test [17] and in test [18] was “inactive” each time. Further, in [5], the max response was 13.4%.
Consider `O=C(NC(=O)c1c(F)cccc1F)Nc1ccc(OC(F)(F)C(F)OC(F)(F)F)c(Cl)c1` (stereo not drawn), for which the Potency result in [1], in test [2], in test [3], in test [4], in test [6] and in test [7] was “inactive” throughout. For the same compound, the Potency result in test [8], in test [9], in test [10], in [11], in test [12] and in [13] was “inactive” in each case. In addition, the Potency entry in test [14], in test [15], in test [16], in test [17], in test [18] and in [19] was “inactive” each time. Besides, in [5], the max response is -1.18%.
On to `Clc1cc(Cl)c(Cl)c(Cl)c1`, for which the Potency entry in [1], in [2], in test [3], in [4], in [6] and in test [7] was “inactive” in each case. In addition, the Potency entry in [8], in test [9], in test [10], in test [11], in [12] and in [13] was “inactive” each time. Also, the Potency result in test [20], in test [15], in test [16], in test [17], in [18] and in [19] was “inactive” each time. Besides, in test [5], the max response is -4.38%.
Consider `C=CCOC(C)=O`, for which the Potency entry in [1], in test [2], in [3], in test [4], in test [6] and in [7] was “inactive” in each case. The Potency entry in [8], in test [9], in test [10], in test [11], in [12] and in test [13] was “inactive” in each case. In addition, the Potency result in test [20], in [15], in [16], in test [17] and in test [18] was “inactive” each time. Also, the max response in test [5] is -6.55%. In addition, the Potency in [19] was 12.1 µM (active).
With `CC(C)O.CC(C)O.OCCN(CCO)CCO.OCCN(CCO)CCO.[Ti]`, the Potency entry in [1], in test [2], in [3], in [4], in test [6] and in [7] was “inactive” in each case. Further, the Potency result in [8], in test [9], in test [10], in test [11], in [12] and in test [13] was “inactive” each time. Also, the Potency result in [14], in [16], in test [17], in test [18] and in test [19] was “inactive” in each case. For the same compound, in test [5], the max response was 16.3%.
With `C=COC(C)=O`, the Potency entry in test [1], in test [2], in test [3], in test [4], in test [6] and in test [7] was “inactive” each time. In addition, the Potency entry in test [8], in test [9], in test [10], in test [11], in test [12] and in [13] was “inactive” each time. Further, the Potency result in [14], in test [20], in test [15], in [16], in test [17] and in [19] was “inactive” in each case. In addition, the max response in [5] is 2.49%.
Regarding `CCC(Cl)CCl` (stereo not drawn), the Potency entry in [1], in test [2], in test [3], in test [4], in [6] and in test [7] was “inactive” each time. The Potency result in test [8], in test [9], in test [10], in [11], in test [12] and in [13] was “inactive” throughout. Besides, the Potency entry in test [14], in [20], in test [15], in test [16], in [17] and in [19] was “inactive” throughout. Moreover, the max response in test [5] was 2.27%.
On to `Cc1c(F)c(F)c(COC(=O)C2C(/C=C(\Cl)C(F)(F)F)C2(C)C)c(F)c1F` (stereo not drawn), for which the Potency entry in test [1], in test [2], in [3], in [4], in test [6] and in test [7] was “inactive” each time. The Potency entry in [8], in test [9], in test [10], in [11], in [12] and in test [13] was “inactive” in each case. The Potency result in [14], in test [20], in [16], in test [17], in test [18] and in [19] was “inactive” each time. Besides, in test [5], the max response was 6.54%.
`O=C(OC1CCCCC1)c1ccccc1C(=O)OC1CCCCC1`: the Potency result in test [1], in test [2], in [3], in [4], in test [6] and in [7] was “inactive” each time. For the same compound, the Potency result in test [8], in test [9], in [10], in test [11], in test [12] and in test [13] was “inactive” each time. The Potency result in test [14], in [20], in [16], in [17], in [18] and in [19] was “inactive” throughout. Moreover, the max response in test [5] is -29.8%.
On to `N#CCc1ccccc1`, for which the Potency entry in test [1], in test [2], in test [3], in [4], in test [6] and in [7] was “inactive” throughout. The Potency result in test [8], in [9], in [10], in test [11], in test [12] and in [13] was “inactive” throughout. Moreover, the Potency entry in test [14], in test [20], in test [16], in test [17], in test [18] and in [19] was “inactive” each time. Further, the max response in test [5] was 2.97%.
As to `CCOP(O)OCC`, the Potency result in test [1], in test [2], in test [3], in test [4], in [6] and in test [7] was “inactive” each time. Further, the Potency entry in test [8], in test [9], in test [10], in test [11], in [12] and in test [13] was “inactive” throughout. The Potency result in [14], in [20], in test [15], in test [16], in test [17] and in [18] was “inactive” each time. The Potency entry in test [19] was “inactive”. Further, the max response in [5] was 0.744%.
Take `C=CCCl`: the Potency result in test [1], in test [2], in test [3], in [4], in test [6] and in [7] was “inactive” in each case. Moreover, the Potency entry in [8], in test [9], in test [10], in [11], in [12] and in [13] was “inactive” in each case. Moreover, the Potency entry in [14], in [15], in [16], in test [17], in test [18] and in test [19] was “inactive” throughout. For the same compound, the max response in [5] was -3.44%.
Take `O=C(O)COc1ccc(Cl)cc1`: the Potency result in test [1], in test [2], in test [3], in test [4], in test [6] and in test [7] was “inactive” each time. For the same compound, the Potency entry in [8], in test [9], in test [10], in test [11], in [12] and in test [13] was “inactive” each time. For the same compound, the Potency result in [14], in test [20], in [16], in test [17] and in [18] was “inactive” throughout. Besides, the max response in test [5] was 0.692%.
Regarding `CCOC(=O)C(Cl)C(C)=O` (stereo not drawn), the Potency entry in test [1], in test [2], in test [3], in test [4], in test [6] and in test [7] was “inactive” throughout. The Potency entry in test [8], in test [9], in test [11], in [12], in test [13] and in [15] was “inactive” throughout. In addition, the Potency entry in test [16], in test [17] and in test [18] was “inactive” throughout. The max response in [5] was -9.27%. For the same compound, the Potency in [10] and in [14] was 24.8 µM (active) throughout.
